PubChem BioAssay (EPA / NIEHS)
Results filed as inconclusive are left out. Calls of active or inactive are those of the source. The calls were made as follows: active = hit-call score of the fitted dose curve at least 0.9, where 1 is the maximum; inconclusive = response in the unintended direction; inactive = score below 0.9.

assay: IUF_NPC5_oligodendrocyte_differentiation_120hr: Leibniz Research Institute for Environmental Medicine (IUF) 120-hour Oligodendrocyte Differentiation Assay (NPC5) (AID 2284304);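 also: primary human fetal neural progenitor spheres plated to migrate and differentiate; share of O4-positive cells among Hoechst nuclei found by CNN image analysis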
Summary of the method: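 Oligodendrocyte differentiation was scored after 120 h as the O4-positive share of Hoechst-stained nuclei across the neurosphere migration area, using a trained convolutional neural network on high-content fluorescence images. Human fetal neural progenitor spheres were dosed from day 0, normalised to DMSO.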

| SMILES | AC50 | outcome |
| --- | --- | --- |
| O=C(CCCN1CCC(O)(c2ccc(Cl)cc2)CC1)c1ccc(F)cc1 | 3.35 µM (active) |  |
| CC(=O)Nc1ccc(O)cc1 |  | inactive |
| CC(C)c1c(C(=O)Nc2ccccc2)c(-c2ccccc2)c(-c2ccc(F)cc2)n1CC[C@@H](O)C[C@@H](O)CC(=O)O |  | inactive |
| O=C1NS(=O)(=O)c2ccccc21 |  | inactive |

assay: IUF_NPC4_neurite_area_120hr: Leibniz Research Institute for Environmental Medicine (IUF) 120-hour Neuronal Morphology Assay for Neurite Area (NPC4) (AID 2284305)
Summary of the method: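 Human fetal neural progenitor spheres (0.3 mm) plated on poly-D-lysine/laminin in N2 differentiation medium, exposed 120 h (7 concentrations, DMSO ≤0.1%, half-medium refresh day 3). Fixed, TUBB3 immunostained; mean neurite area per neuron by Omnisphero skeletonization.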

| SMILES | outcome |
| --- | --- |
| O=C(CCCN1CCC(O)(c2ccc(Cl)cc2)CC1)c1ccc(F)cc1 | inactive |
| CC(=O)Nc1ccc(O)cc1 | inactive |
| CC(C)c1c(C(=O)Nc2ccccc2)c(-c2ccccc2)c(-c2ccc(F)cc2)n1CC[C@@H](O)C[C@@H](O)CC(=O)O | inactive |
| O=C1NS(=O)(=O)c2ccccc21 | inactive |
